Tau fibril ThT: blocks human tau fibril formation measured by thioflavin T; P10636; recombinant tau K18 P301L, heparin-induced fibrillization, ThT fluorescence; Potency, µM (titrated, usually from 57.4 µM), most hits filed as inhibitors; 270,000 compounds, 2.1% hits; AID 1460; further: nearly all actives have a fitted effect of over 55% in size
Target sequence (P10636 561-689 P618L limits assumed): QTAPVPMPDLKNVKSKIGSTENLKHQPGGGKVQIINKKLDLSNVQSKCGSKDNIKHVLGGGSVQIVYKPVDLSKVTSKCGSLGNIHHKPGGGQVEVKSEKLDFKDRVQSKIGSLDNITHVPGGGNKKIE
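K18 P301L tau (15 uM + 0.24 uM Alexa 594-tagged), heparin 20 uM, NaOAc pH 7, 6 h 37 C; ThT 30 uM, 1 h RT, ex 450/em 510 nm.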
Tau fibril FP: inhibitors of human tau fibril formation; Potency, µM (highest dose often 57.7 µM), usual class: inhibitors; K18 P301L tau heparin fibrillization, Alexa594 FP, 6 h; 280,000 compounds, 0.39% hits; AID 1468; further: nearly all actives have a fitted effect of over 55% in size
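Steps: dispense K18 P301L tau (15 uM plus 0.24 uM Alexa 594 tracer, final) in pH 7 sodium acetate; add compound; add heparin (20 uM final); incubate 6 hr, 37 C; add ThT (30 uM final); after 1 hr ambient, read FP.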
FBPA coupling cs: counter-screen for Giardia aldolase inhibitors: coupling enzyme system | coupling enzyme system counterscreen, AmpLite Red fluorescence | activity change, negative = inhibition, % at 58.2 µM, hits read low | 290,000 compounds, 0.67% hits | AID 2472; in the data active means activity change below about -30%
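Coupling enzymes only (glyceraldehyde-3-phosphate) + compound, at 57.5 uM final, 10 min RT; add substrate/coupling/AmpLite Red mix, 20 min RT; fluorescence ex 525/em 598 nm. Actives flag coupling-system interference.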
Tau fluor cs: counter-screen for tau fibril formation inhibitors; AID 1463; 280,000 compounds, 0.93% hits; Potency, µM (doses to about 57.7 µM); tau K18 P301L (four-repeat tau fragment) Alexa594 fluorescence, heparin fibrillization; further: nearly all actives have a fitted effect of over 55% in size
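Human K18 P301L tau (15 uM unlabeled plus 0.24 uM Alexa 594-labeled, final) in 100 mM sodium acetate pH 7 was mixed with compound and 20 uM heparin and incubated 6 hr at 37 C.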
G9a block: G9a (human) methyltransferase inhibition | Q96KQ7 | Potency, µM (doses to about 102 µM), actives largely listed as inhibitors | 350,000 compounds, 8.8% hits | G9a H3K9 monomethylation, AlphaScreen, 2 h; further: nearly all actives have a fitted effect of over 75% in size
Target sequence (Q96KQ7 913-1193 limits assumed): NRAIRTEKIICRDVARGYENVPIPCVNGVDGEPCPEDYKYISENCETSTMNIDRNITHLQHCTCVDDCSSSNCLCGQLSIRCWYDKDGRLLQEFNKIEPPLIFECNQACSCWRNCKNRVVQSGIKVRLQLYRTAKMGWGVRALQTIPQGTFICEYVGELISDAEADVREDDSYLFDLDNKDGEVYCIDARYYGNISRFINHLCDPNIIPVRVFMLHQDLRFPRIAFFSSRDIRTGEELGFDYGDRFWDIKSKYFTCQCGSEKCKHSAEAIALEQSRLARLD
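Enzyme 20 nM + cpd, 15 min RT; add b-H3K9 pep 500 nM / SAM 20 uM; 2 h RT; anti-H3K9me1 Ab 0.5 ug/mL + SA donor / anti-rabbit acceptor beads 20 ug/mL each, 10 min; AlphaScreen read.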
Sfp PPTase inh: Sfp phosphopantetheinyl transferase inhibition. Biochemical Sfp PPTase activity, qHTS. Potency, µM, actives largely listed as inhibitors. 310,000 compounds, 3.5% hits. AID 1490;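 further: the enzyme is Sfp with the accession as filed and its product quenches rhodamine fluorescence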
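After 15 min at room temperature with compound, 15 nM Sfp received 5 uM rhodamine-CoA plus 12.5 uM BHQ-2-ybbR (50 mM Hepes pH 7.6, 10 mM MgCl2). Rate came from the fluorescence difference over 30 min, ex 525/em 598 nm.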
Of the large screens only hits and unclear results are named; the others gave an inactive call; [ ] = remark or other dose. Most compounds without a hit are left out; they make up all but 11% or so of the library. Unless noted, the call rests on the fitted dose curve; in most records, active means well fitted curve in the direction sought with a large enough effect; inconclusive means small, poorly fitted or top-dose-only effect, or another doubt; inactive means no such curve, though single readings can be large; an effect the other way counts as inactive or inconclusive.

COc1cccc(CN2C(=O)c3ccccc3Sc3ccc(C(=O)NCCc4ccc(C)cc4)cc32)c1	none (no result: FBPA coupling cs, Sfp PPTase inh)
CC(=O)c1ccc(N2Cc3ccccc3C3(CCOCC3)C2=N)cc1	Tau fibril ThT inconclusive, G9a block 56µM
COC(=O)c1ccc(N)c(N=CC2=C(O)CC(C)(C)CC2=O)c1	none
Cc1cc(/C=C2\SC(=O)N(C)C2=O)c(C)n1-c1ccc(O)cc1	G9a block 79µM (no result: Tau fibril ThT, Tau fibril FP, Tau fluor cs)
O=C(Nc1ccc2snnc2c1)Nc1cccc2ccccc12	Tau fibril FP 25.1µM, Tau fluor cs 7.94µM[quencher], G9a block 50.1µM
O=C(NCc1cccc(F)c1)c1cccc(NC(=O)c2nsc3ccccc23)c1	Tau fibril FP inconclusive, Tau fluor cs inconclusive (no result: FBPA coupling cs, Sfp PPTase inh)
CCN(C(=O)CSc1nc2ncccc2[nH]1)c1ccc(C(C)C)cc1	none (no result: FBPA coupling cs, Sfp PPTase inh)
CCOC(=O)c1ccc(Nc2nc(N)c3cc(OC)c(OC)cc3n2)cc1	Tau fibril ThT inconclusive, Tau fibril FP inconclusive, Tau fluor cs inconclusive, Sfp PPTase inh 79.4µM
COc1cc(NS(=O)(=O)c2ccc3c(c2)C(C)(C)C(=O)N3C)cc(OC)c1	none (no result: Tau fibril ThT, Tau fibril FP, Tau fluor cs)
CC(C)(C)n1nnnc1C(c1ccccc1)N1CCc2ccccc2C1 (centres undefined)	G9a block inconclusive
COc1ccc2nc(N3C(=O)/C(=C/c4ccccc4)NC3=S)sc2c1	Tau fibril ThT 3.98µM, Tau fluor cs inconclusive
Cc1sc2ncn(CC(=O)N3CCN(c4ccccc4F)CC3)c(=O)c2c1S(=O)(=O)N1CCN(c2ncccn2)CC1	none (no result: FBPA coupling cs, Sfp PPTase inh)
CC(C)C(=O)Nc1nc2cc3c(cc2s1)OCO3	none
CC(C)c1ccc(Nc2nnc(SCC(=O)Nc3ncc(S(=O)(=O)c4ccc([N+](=O)[O-])cc4)s3)s2)cc1	Tau fluor cs inconclusive, G9a block 35µM
CCCCCC(=O)NNC(=S)NC(=O)c1ccc([N+](=O)[O-])cc1	Tau fibril ThT inconclusive, G9a block 2.51µM, Sfp PPTase inh 35.5µM
CC1CN(CN2C(=O)c3ccccc3C2=O)CC(C)O1 (centres undefined)	none
COc1ccc(-c2nc(N3CCN(C)CC3)sc2-c2ccc(OC)cc2)cc1	G9a block 14µM, Sfp PPTase inh inconclusive (no result: Tau fibril ThT, Tau fibril FP, Tau fluor cs)
O=C(COc1cccc(C(F)(F)F)c1)NCC(c1ccco1)N1CCCCC1 (centres undefined)	none (no result: Tau fibril ThT, Tau fibril FP, FBPA coupling cs, Tau fluor cs, Sfp PPTase inh)
CC1(OC(=O)c2ccc(Cl)nc2)C(=O)C=C2C=C(c3ccc(C#N)cc3)OC=C2C1=O (centres undefined)	Tau fibril ThT 25µM, Tau fibril FP inconclusive, Tau fluor cs inconclusive, Sfp PPTase inh inconclusive (no result: G9a block)
COc1ccc(OC)c(-c2csc(NC(=O)Cc3ccc(OC)c(OC)c3)n2)c1	G9a block 50µM (no result: Tau fibril ThT, Tau fibril FP, Tau fluor cs)
CSC1=NC(C(Cl)(Cl)Cl)N=C(c2ccccc2)N1 (centres undefined)	G9a block inconclusive
Cc1noc(-c2ccc(N3CCCCC3)c([N+](=O)[O-])c2)n1	G9a block inconclusive (no result: FBPA coupling cs, Sfp PPTase inh)
COc1ccc(C(=O)NC(C)CCc2ccccc2)c(O)c1 (centres undefined)	none (no result: Tau fibril ThT, Tau fibril FP, Tau fluor cs)
C=CCNC(=S)/N=c1/ccccn1CCC	none
CCc1ccc(CN2CCC(n3nccc3NC(=O)c3ccccc3)CC2)o1	none (no result: Tau fibril ThT, Tau fibril FP, FBPA coupling cs, Tau fluor cs)
Nc1c(-c2ccccc2)c(CN2CCOCC2)nn1-c1ccc(F)cc1	G9a block 20µM
Cc1ccc(C(=O)NC(=S)NNC(=O)c2ccc([N+](=O)[O-])cc2)cc1	none (no result: Tau fibril ThT, Tau fibril FP, Tau fluor cs)
CSc1ccc(C(=S)N2CCN(CCO)CC2)cc1	G9a block 10µM, Sfp PPTase inh 8.9µM
CCN1CCCC1CNC(=S)Nc1ccc(C(C)=O)cc1 (centres undefined)	G9a block 39.8µM
CCOC(=O)c1sc(N2C(=O)C(O)=C(C(=O)c3ccco3)C2c2ccco2)nc1C (centres undefined)	G9a block 8.9µM (no result: Tau fibril ThT, Tau fibril FP, Tau fluor cs)
Cn1c(=O)c(C(N)=S)cn(-c2ccccc2)c1=O	G9a block inconclusive (no result: Tau fibril ThT, Tau fibril FP, Tau fluor cs)
O=C(NC1CCCCC1)C(c1ccc(O)cc1)N(C(=O)c1cnccn1)c1cccc(F)c1 (centres undefined)	none (no result: Tau fibril ThT, Tau fibril FP, Tau fluor cs)
O=C(c1ccc2c(c1)OCO2)n1nnc2ccccc21	G9a block 44.7µM
O=C(NCC#CCOCc1ccccc1)c1ccccc1	G9a block 50µM
C=CCOc1cccc(C2C(C(=O)c3cc4ccccc4o3)=C(O)C(=O)N2c2cc(C)on2)c1 (centres undefined)	G9a block 40µM (no result: Tau fibril ThT, Tau fibril FP, Tau fluor cs)
Cc1ccc(-n2c(SCC(=O)Nc3c(C)cccc3C)nc(O)c(C)c2=O)cc1	none (no result: FBPA coupling cs, Sfp PPTase inh)
COc1ccccc1CNC(=O)c1ccc(-c2ccccc2)cc1	G9a block 44.7µM, Sfp PPTase inh inconclusive
CCCCNc1nc(C)nc2c1nc(-c1ccccc1)n2CCCN(CC)CC	none (no result: G9a block)
Cc1ccc(-c2nc(NC(=O)CSc3cc(C)c4ccccc4n3)ns2)cc1	G9a block 35µM
COc1ccc(-c2noc(-c3nnn(-c4ccc(C)cc4C)c3C)n2)cc1	none (no result: FBPA coupling cs, Sfp PPTase inh)
O=C(O)Cn1cc(/C=N/Nc2ccc([N+](=O)[O-])cn2)c2ccccc21	G9a block 44.7µM, Sfp PPTase inh inconclusive (no result: Tau fibril ThT, Tau fibril FP, Tau fluor cs)
O=C(c1cc(-c2cccc(Cl)c2)on1)N1CCCCCC1	none (no result: Tau fibril ThT, Tau fibril FP, Tau fluor cs)
